Experimental data as given in PubChem BioAssay (EPA / NIEHS).
Inconclusive results are not listed. The source made the active and inactive calls. The calls were made as follows, unless noted: active = hit-call score of the fitted dose curve at least 0.9, where 1 is the maximum; inactive = score below 0.9.

Assays:
[1] = read-out: Interleukin-1 alpha (IL1a), IL1A (gene 3552); test: BSK_LPS_IL1a: BioMAP Diversity Plus: LPS Assay for Interleukin-1 alpha (IL1a) Biomarker Activity (AID 2283080); settings: primary human HUVEC with PBMC; actives raise or lower the signal
Summary of the method: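 HUVEC/PBMC co-culture, LPS system; 24 h after dosing; IL-1a by ELISA; gain or loss of signal fitted bidirectionally vs DMSO baseline.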

[2] = BSK_LPS_PGE2: BioMAP Diversity Plus: LPS Assay for Prostaglandin E2 (PGE2) Biomarker Activity (AID 2283082); settings: primary human HUVEC with PBMC; actives raise or lower the signal;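 as to AC50: secreted prostaglandin E2 measured by ELISA in LPS-stimulated co-culture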
Summary of the method: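 HUVEC plus human PBMC co-culture stimulated with LPS; secreted PGE2 quantified by ELISA 24 h after chemical dosing. Activity fitted bidirectionally against DMSO baseline; parallel SRB staining (0.1% SRB after 10% TCA fixation, 560 nm) flags overt cytotoxicity.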

[3] = read-out: Macrophage colony-stimulating factor (MCSF), CSF1 (gene 1435); test: BSK_LPS_MCSF: BioMAP Diversity Plus: LPS Assay for Macrophage colony-stimulating factor (MCSF) Biomarker Activity (AID 2283083); settings: primary human HUVEC with PBMC; actives raise or lower the signal
Summary of the method: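 HUVEC + PBMC co-culture (human primary), 24 h post-dose; M-CSF by ELISA; gain/loss of signal fitted bidirectionally vs DMSO baseline.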

[4] = read-out: Tissue Factor, F3 (gene 2152); test: BSK_LPS_TissueFactor: BioMAP Diversity Plus: LPS Assay for Tissue Factor Biomarker Activity (AID 2283084); settings: primary human HUVEC with PBMC; actives raise or lower the signal
Summary of the method: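 HUVEC/PBMC co-culture, LPS-activated; CD142 ELISA read 24 h post-dose; bidirectional curve fit vs DMSO negative control.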

[5] = read-out: Tumor necrosis factor (Homo sapiens) (UniProt P01375); test: BSK_LPS_TNFa: BioMAP Diversity Plus: LPS Assay for Tumour Necrosis Factor alpha (TNFa) Biomarker Activity (AID 2283085); settings: primary human HUVEC with PBMC; actives raise or lower the signal
Summary of the method: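 Human umbilical vein endothelial cells co-cultured with PBMC and stimulated with LPS. TNFa was measured by ELISA 24 h after chemical dosing, fitted bidirectionally relative to DMSO.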

[6] = read-out: Vascular cell adhesion molecule 1 (VCAM1), VCAM1 (gene 7412); test: BSK_LPS_VCAM1: BioMAP Diversity Plus: LPS Assay for Vascular cell adhesion molecule 1 (VCAM1) Biomarker Activity (AID 2283086); settings: primary human HUVEC with PBMC; actives raise or lower the signal
Summary of the method: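 Human umbilical vein endothelial cells co-cultured with PBMC and stimulated with LPS; VCAM-1 measured by ELISA 24 h after dosing. Bidirectional curve fitting against DMSO baseline; cytotoxicity tracked in parallel by SRB total-protein staining.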

CD38, CD38 (gene 952) = test: BSK_SAg_CD38: BioMAP Diversity Plus: SAg Assay for CD38 Biomarker Activity (AID 2283087); settings: primary human HUVEC with PBMC; actives raise or lower the signal
Summary of the method: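 Human HUVEC plus PBMC co-culture stimulated with superantigen; CD38 measured by ELISA 24 h after chemical dosing. Fluorescence read-out, bidirectional fit against DMSO; cytotoxicity tracked in parallel by SRB and Alamar Blue.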

CD40, CD40 (gene 958) = test: BSK_SAg_CD40: BioMAP Diversity Plus: SAg Assay for CD40 Biomarker Activity (AID 2283088); settings: primary human HUVEC with PBMC; actives raise or lower the signal
Summary of the method: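 HUVEC/PBMC co-culture, 24 h post-dose; CD40 by ELISA, fluorescence intensity; bidirectional fit vs DMSO negative control.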

[7] = read-out: Monocyte Chemoattractant Protein-1 (MCP1), CCL2 (gene 6347); test: BSK_SAg_MCP1: BioMAP Diversity Plus: SAg Assay for Monocyte Chemoattractant Protein-1 (MCP1) Biomarker Activity (AID 2283090); settings: primary human HUVEC with PBMC; actives raise or lower the signal
Summary of the method: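 MCP-1 levels in the endothelial–PBMC SAg co-culture were quantified by ELISA at 24 h post-dosing; both increases and decreases versus DMSO scored. Cytotoxicity monitored by SRB total protein in parallel cultures.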

[8] = read-out: E-selectin (Homo sapiens) (UniProt P16581); test: BSK_SAg_Eselectin: BioMAP Diversity Plus: SAg Assay for Eselectin Biomarker Activity (AID 2283091); settings: primary human HUVEC with PBMC; actives raise or lower the signal
Summary of the method: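 E-selectin ELISA readout at 24 h post-dosing in human umbilical vein endothelial cell/PBMC co-culture; gain or loss of signal fitted relative to DMSO baseline.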

[9] = read-out: Monokine induced gamma interferon (MIG), CXCL9 (gene 4283); test: BSK_SAg_MIG: BioMAP Diversity Plus: SAg Assay for Monokine induced gamma interferon (MIG) Biomarker Activity (AID 2283092); settings: primary human HUVEC with PBMC; actives raise or lower the signal
Summary of the method: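 Endothelial cells and PBMC were co-cultured, exposed to test chemicals, and sampled 24 h later. MIG was measured by ELISA, and responses were fitted in both directions relative to DMSO.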

[10] = BSK_SAg_PBMCCytotoxicity: PBMC Cytotoxicity Assessment in the BioMAP Diversity Plus: SAg Assay (AID 2283093); settings: primary human HUVEC with PBMC;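 also: PBMC viability measured as Alamar Blue reduction fluorescence at 546/580 nm; fitted both ways against DMSO so a hit may be loss or gain of signal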;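 as to AC50: PBMC superantigen activated with SEB plus TSST-1 one hour after compound addition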
Summary of the method: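 HUVEC/PBMC co-culture; PBMC exposed to chemical 1 h before SEB and TSST-1 activation (20 ng/mL each), incubated 90 h, then Alamar Blue 6 h, fluorescence 546/580 nm. Bidirectional fit versus DMSO baseline.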

[11] = read-out: Interleukin-8 (IL8), CXCL8 (gene 3576); test: BSK_SAg_IL8: BioMAP Diversity Plus: SAg Assay for Interleukin-8 (IL8) Biomarker Activity (AID 2283094); settings: primary human HUVEC with PBMC; actives raise or lower the signal
Summary of the method: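 Human umbilical vein endothelial cells co-cultured with PBMC, stimulated with superantigen; IL-8 measured by ELISA 24 h after chemical dosing. Bidirectional fitting versus DMSO; SRB staining in parallel cultures tracks cytotoxicity.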

[12] = BSK_SAg_Proliferation: Cell Proliferation Assessment in the BioMAP Diversity Plus: SAg Assay (AID 2283095); settings: primary human HUVEC with PBMC
Summary of the method: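 Human umbilical vein endothelial cells co-cultured with PBMC; sulforhodamine B total-protein staining (0.1% SRB after 10% TCA fixation, absorbance 560 nm) at 96 h in sub-confluent culture. Fitted bidirectionally against DMSO.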

[13] = BSK_SAg_SRB: Viability Assessment in the BioMAP Diversity Plus: SAg Assay (AID 2283096); settings: primary human HUVEC with PBMC;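 also: cells read one day after compound addition; hits may be either gain or loss of signal compared with DMSO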
Summary of the method: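 Human umbilical vein endothelial cells co-cultured with PBMC, read 24 h after compound dosing. Total protein measured by sulforhodamine B staining (0.1% SRB after 10% TCA fixation, absorbance 560 nm); bidirectional fit versus DMSO baseline.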

CD69, CD69 (gene 969) = test: BSK_SAg_CD69: BioMAP Diversity Plus: SAg Assay for CD69 Biomarker Activity (AID 2283089); settings: primary human HUVEC with PBMC; actives raise or lower the signal
Summary of the method: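 Primary human vascular co-culture (umbilical vein endothelium with peripheral blood mononuclear cells) exposed to test chemical for 24 h. CD69 levels quantified by fluorescence ELISA; DMSO served as negative control for bidirectional fitting.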

[14] = molecular target: human CYP2D6, CYP2D6 (gene 1565) (UniProt P10635); test: NVS_ADME_hCYP2D6: NovaScreen (NVS) CYP450-related Enzyme Activity (ADME) Assay for human CYP2D6 (AID 2283107; active = hit-call score of the fitted dose curve at least 0.9, where 1 is the maximum)
human CYP2D6, CYP2D6 (gene 1565), sequence (P10635 whole entry, looked up): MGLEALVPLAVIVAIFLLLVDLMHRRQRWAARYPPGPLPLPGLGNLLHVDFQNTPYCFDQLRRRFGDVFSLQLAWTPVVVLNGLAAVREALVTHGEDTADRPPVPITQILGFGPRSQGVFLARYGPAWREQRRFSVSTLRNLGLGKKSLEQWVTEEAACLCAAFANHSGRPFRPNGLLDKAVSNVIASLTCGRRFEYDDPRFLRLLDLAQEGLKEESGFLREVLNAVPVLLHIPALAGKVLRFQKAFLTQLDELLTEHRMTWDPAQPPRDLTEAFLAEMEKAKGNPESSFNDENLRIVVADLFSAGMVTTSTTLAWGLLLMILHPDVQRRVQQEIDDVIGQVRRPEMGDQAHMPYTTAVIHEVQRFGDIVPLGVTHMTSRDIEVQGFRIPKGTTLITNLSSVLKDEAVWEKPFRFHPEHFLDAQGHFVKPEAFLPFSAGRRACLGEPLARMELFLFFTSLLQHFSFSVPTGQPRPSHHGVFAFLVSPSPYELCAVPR
Summary of the method: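 Fluorescence intensity read 1 h post-dosing; insect-cell-expressed recombinant protein with fluorogenic substrate, no cells. Activity is scored as signal loss relative to acetonitrile baseline, first at a single 10 uM concentration in duplicate, then as concentration series for confirmed actives.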

[15] = molecular target: human CYP19A1, CYP19A1 (gene 1588) (UniProt P11511); test: NVS_ADME_hCYP19A1: NovaScreen (NVS) CYP450-related Enzyme Activity (ADME) Assay for human CYP19A1 (AID 2283098; active = hit-call score of the fitted dose curve at least 0.9, where 1 is the maximum)
human CYP19A1, CYP19A1 (gene 1588), sequence (P11511 whole entry, looked up): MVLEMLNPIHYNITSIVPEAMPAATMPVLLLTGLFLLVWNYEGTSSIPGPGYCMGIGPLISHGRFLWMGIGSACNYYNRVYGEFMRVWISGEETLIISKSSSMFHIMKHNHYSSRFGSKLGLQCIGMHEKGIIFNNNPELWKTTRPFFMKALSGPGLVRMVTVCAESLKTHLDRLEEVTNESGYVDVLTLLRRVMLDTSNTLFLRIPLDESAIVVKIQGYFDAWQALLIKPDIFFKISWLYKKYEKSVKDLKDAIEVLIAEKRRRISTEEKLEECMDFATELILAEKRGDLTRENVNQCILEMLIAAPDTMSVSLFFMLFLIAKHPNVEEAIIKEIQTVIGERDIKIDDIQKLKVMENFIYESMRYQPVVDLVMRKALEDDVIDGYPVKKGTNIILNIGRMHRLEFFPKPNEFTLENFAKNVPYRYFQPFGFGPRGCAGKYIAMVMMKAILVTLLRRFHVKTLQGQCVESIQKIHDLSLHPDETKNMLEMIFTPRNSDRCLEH
Summary of the method: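 Recombinant enzyme in a cell-free format, read 0.5 h after dosing by fluorescence from a fluorogenic substrate. Loss of signal was fitted against acetonitrile as baseline. Primary screen in duplicate at 10 uM, actives then tested in concentration series.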

Measured: AC50

Tumor necrosis factor (Homo sapiens), sequence (P01375 whole entry, looked up): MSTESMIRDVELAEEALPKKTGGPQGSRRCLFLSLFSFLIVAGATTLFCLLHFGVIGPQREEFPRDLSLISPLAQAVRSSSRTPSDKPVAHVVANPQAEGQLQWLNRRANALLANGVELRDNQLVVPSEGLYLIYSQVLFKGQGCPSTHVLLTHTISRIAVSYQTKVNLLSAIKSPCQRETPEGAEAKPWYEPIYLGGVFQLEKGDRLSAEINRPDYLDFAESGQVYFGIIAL
E-selectin (Homo sapiens), sequence (P16581 whole entry, looked up): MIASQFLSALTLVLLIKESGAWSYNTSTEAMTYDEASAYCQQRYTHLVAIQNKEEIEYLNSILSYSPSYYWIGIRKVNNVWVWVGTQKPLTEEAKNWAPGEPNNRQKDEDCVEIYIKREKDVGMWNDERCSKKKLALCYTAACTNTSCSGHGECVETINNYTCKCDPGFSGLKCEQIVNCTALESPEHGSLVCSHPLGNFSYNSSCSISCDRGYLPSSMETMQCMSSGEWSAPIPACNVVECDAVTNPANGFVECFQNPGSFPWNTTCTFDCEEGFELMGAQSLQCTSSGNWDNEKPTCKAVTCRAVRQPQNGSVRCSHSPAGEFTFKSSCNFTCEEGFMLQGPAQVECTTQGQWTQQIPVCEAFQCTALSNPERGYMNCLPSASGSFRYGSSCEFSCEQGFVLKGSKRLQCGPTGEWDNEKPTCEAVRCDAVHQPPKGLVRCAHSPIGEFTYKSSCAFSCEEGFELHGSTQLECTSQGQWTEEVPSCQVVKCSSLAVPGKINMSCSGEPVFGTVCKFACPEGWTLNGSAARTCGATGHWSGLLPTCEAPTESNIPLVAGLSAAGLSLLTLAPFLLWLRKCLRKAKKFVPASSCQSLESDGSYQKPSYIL

Cc1ccc(S(=O)(=O)C(I)I)cc1
inactive: [2] | [5]
active: [1] 1.92 µM | [3] 2.3 µM | [4] 3.07 µM | [6] 3.03 µM | CD38, CD38 (gene 952) 2.99 µM | CD40, CD40 (gene 958) 2.98 µM | [7] 3.7 µM | [8] 5.14 µM | [9] 6.86 µM | [10] 1.43 µM | [11] 4.27 µM | [12] 0.866 µM | [13] 5.34 µM

O=C(O)C(F)(F)C(F)(F)C(F)(F)OC(F)(F)F
not listed: CD69, CD69 (gene 969) | [14] | [15]
inactive: all other assays above

O=C(c1ccccc1)c1ccc(O)cc1O
active: [2] 0.726 µM | CD38, CD38 (gene 952) 20 µM | [14] 5 µM
not listed: [15]
inactive: all other assays above

Cc1cnccn1
not listed: CD69, CD69 (gene 969) | [14] | [15]
inactive: all other assays above

CCOC(OCC)OCC
inactive: [15]
